Hits are enriched below; roughly 10% of the tested compounds scored in any of these assays.
CCT chaperon mod – High-Throughput Screening for Modulators of Cytosolic Chaperonin Activity; purified chaperonin ATPase assay, HTRF ADP detection, 30 min; AID 651819, 2012; hit rate 0.3% among 360,000; activity change, % (no concentration beside the values), hits read low; in the data active means activity change below about -30%
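First, chaperonin was dispensed at 40 nM or 20 nM final depending on batch activity. Next, compounds were pinned at 76 uM and ATP added at 10 uM. After 30 min at 37 °C, ADP detection reagents ran 30 min at ambient temperature.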
PLK1 PBD inh – qHTS for Inhibitors of PLK1-PDB (polo-like kinase 1 - polo-box domain): Primary Screen | Serine/threonine-protein kinase PLK1 (Homo sapiens), P53350 | Plk1 PBD binding of FITC phosphopeptide, fluorescence polarization | Potency, µM, for the others: max response, negative = inhibition, hits mostly inhibitors | hit rate 2.8% among 360,000; further: potency means the concentration at half of the fitted maximal effect; series mostly up to about 57 µM; nearly all actives have a fitted effect of over 65% in size
Target sequence (P53350 whole entry, looked up, the tested form may be a part): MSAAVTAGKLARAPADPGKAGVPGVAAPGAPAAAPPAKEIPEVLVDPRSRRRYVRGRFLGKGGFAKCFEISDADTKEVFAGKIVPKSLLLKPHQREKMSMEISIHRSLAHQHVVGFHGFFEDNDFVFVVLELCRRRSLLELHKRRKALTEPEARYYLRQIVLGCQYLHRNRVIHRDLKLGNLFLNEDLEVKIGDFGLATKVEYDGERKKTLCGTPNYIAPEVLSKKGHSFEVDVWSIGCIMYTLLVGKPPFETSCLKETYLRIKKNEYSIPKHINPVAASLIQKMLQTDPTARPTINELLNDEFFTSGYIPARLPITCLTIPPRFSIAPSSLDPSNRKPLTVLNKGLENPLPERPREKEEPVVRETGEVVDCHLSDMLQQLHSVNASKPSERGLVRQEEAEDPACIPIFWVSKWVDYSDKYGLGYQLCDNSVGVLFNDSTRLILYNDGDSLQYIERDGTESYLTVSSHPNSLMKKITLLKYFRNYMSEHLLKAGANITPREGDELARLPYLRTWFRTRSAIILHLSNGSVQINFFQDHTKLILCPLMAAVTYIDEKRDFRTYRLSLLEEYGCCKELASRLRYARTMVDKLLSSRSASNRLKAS
VDR inh – Inhibitors of the vitamin D receptor (VDR): qHTS | AID 504847, 2011 | VDR-SRC2-3 peptide fluorescence polarization, 2 h | hit rate 0.93% among 400,000 | Potency, µM, for the others: max response, negative = inhibition, actives largely listed as inhibitors | Vitamin D3 receptor (Homo sapiens), P11473; further: potency means the concentration at half of the fitted maximal effect
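Measured by FP: displacement of SRC2-3 coactivator peptide from VDR by library compounds, following a two-hour ambient incubation.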
G9a block – qHTS Assay for Inhibitors of Histone Lysine Methyltransferase G9a; G9a H3K9 monomethylation, AlphaScreen, 2 h; Histone-lysine N-methyltransferase EHMT2 (Homo sapiens), Q96KQ7; hit rate 8.8% among 350,000; Potency, µM (series often up to 102 µM), for inactives: top-dose activity, negative = inhibition, usual class: inhibitors; further: potency means the concentration at half of the fitted maximal effect; nearly all actives have a fitted effect of over 75% in size
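AlphaScreen read-out: biotin-H3K9 peptide (500 nM) methylation by 20 nM enzyme with 20 uM SAM, 2 h at room temperature after 15 min compound preincubation; anti-monomethyl H3K9 antibody plus donor/acceptor beads, 10 min dark.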
MmCpn inh – Inhibitors of TCP-1 ring complex (TRiC) of Methanococcus maripaludis (MmCpn): qHTS | AID 504842, 2011 | Chaperonin Mm-Cpn (Methanococcus maripaludis) | purified Mm-Cpn ATPase, ADP Transcreener TR-FRET | hit rate 0.031% among 330,000 | Potency, µM (series often up to 76.9 µM), for the others: top-dose activity, negative = inhibition, hits mostly inhibitors; further: potency means the concentration at half of the fitted maximal effect; nearly all actives have a fitted effect of over 80% in size
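ATPase turnover read by TR-FRET ADP competition (Eu cryptate antibody/ADP-d2, 665/590 nm): 10uM ATP final, 25nM Mm-CPN final, 30 min 37degC after 10-min compound preincubation, pH 7.4 Tris/KCl/MgCl2/DTT buffer.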
Sfp PPTase inh – qHTS Assay for Inhibitors of Bacillus subtilis Sfp phosphopantetheinyl transferase (PPTase); Potency, µM, for inactives: largest response in the series, negative = inhibition, usual class: inhibitors; hit rate 3.5% among 310,000; Biochemical Sfp PPTase activity, qHTS;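 further: the enzyme is Sfp with the accession as filed and its product quenches rhodamine fluorescence; potency means the concentration at half of the fitted maximal effect; 0% = enzyme reaction without inhibitor and -100% = no enzyme wells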
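Fluorescence-quenching assay with 15 nM Sfp, 5 uM rhodamine-CoA and 12.5 uM BHQ-2-labelled ybbR peptide in pH 7.6 Hepes/MgCl2 buffer. Enzyme was pre-incubated with compound for 15 min at room temperature. Rate was taken from the 30-min fluorescence change (525/598 nm).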
* = called active by the depositor; ? = inconclusive; / = not tested or not shown; ! = a repeat was not active; [ ] = remark or other dose. Unless noted, the call rests on the fitted dose curve; in most records, active means well fitted curve in the direction sought with a large enough effect; inconclusive means small, poorly fitted or top-dose-only effect, or another doubt; inactive means no such curve, though single readings can be large; an effect the other way counts as inactive or inconclusive. Unless noted, on the % scale 0 is the no-effect control and ±100 the full control effect.

SMILES	CCT chaperon mod	PLK1 PBD inh	VDR inh	G9a block	MmCpn inh	Sfp PPTase inh
Cc1ccc(C)c(N2CCN(C(=O)CCc3c(C)nn(-c4ccc(N5CCCC5)nn4)c3C)CC2)c1	/	/	-2.5%	25.4%[59 µM]	/	/
NC(=O)C[n+]1cccc(C(=O)Nc2ccccc2)c1	0.2	-5.2%	-2.8%	50.1µM*	-2.5%	-2.1%
c1ccc(-c2ccccc2OCCOCCN2CCCCC2)cc1	0.6	-8.0%	-13.0%	?	-0.3%	?
CC(=O)c1ccc(NC(=S)Nc2cccc3cnccc23)cc1	-3.0	29.9µM*	?	?	-1.0%	2.51µM*
Cc1ccc(/C=N/n2c(-c3cccc(Cl)c3)n[nH]c2=S)o1	-0.9	?	7.4%	1µM*	1.0%	-7.9%
Cn1c(=O)c(C#N)c(-c2ccc(F)cc2)c2cc(C(=O)c3cc(Cl)cc(Cl)c3O)cnc21	-0.1	26.7µM*	4.0%	?	-1.9%	44.7µM*
NCCCCCCNS(=O)(=O)c1cccc2c(Cl)cccc12	0.5	-5.0%	1.5%	46.1%[12.7 µM]	/	63.1µM*!
Cc1cc(N=NC(=O)c2ccccc2O)c2ccccc2c1O	-0.1	26.7µM*	-3.9%	-3.9%	-12.0%	-8.0%
Cc1ccc(C(=O)Nc2ccccc2Cl)cc1	-3.5	-2.0%	6.8%	21.6%[0.501 µM]	-1.5%	17.4%
CCc1cc(C(c2ccccn2)N2CCN(C)CC2)c(NC(=O)c2ccccc2)s1 (stereo unspecified)	1.8	?	-10.9%	39.8µM*	2.7%	6.9%
Cc1cc(Cl)ccc1C(=O)C1CCCN(C(=O)c2ccc3ncccc3c2)C1 (stereo unspecified)	2.8	-6.5%	9.1%	-2.4%	-1.6%	8.3%
CN1CCN(CCOc2ccc(Cl)c(Cl)c2)CC1	-2.0	4.1%	-6.8%	10µM*	0.1%	-29.2%
Cc1[nH]c2ccc(F)cc2c1CCN(Cc1cccnc1)C(=S)Nc1ccccc1	-4.4	-17.1%	-5.6%	56.2µM*	-1.7%	12.9%
CN(C)c1ccc(NC(=O)Cn2c(SCc3ccc(F)cc3)nc3ccncc32)cc1	/	/	-0.7%	6.31µM*	/	/
COc1cccc(C2=Nn3c(nnc3-c3ccc(OC)c(OC)c3)SC2)c1	/	/	/	/	/	-0.3%
CCOc1ccccc1CNc1ncnc2c1nc1n2CCCC1	/	/	5.6%	-3.0%[59 µM]	/	/
CC(=O)Nc1c(C)nn(-c2ccccc2)c1N1CCC(C(=O)NCc2cccc(F)c2)CC1	/	/	8.2%	-22.8%[59 µM]	/	/
O=C(O)c1ccc(N2C(=O)c3cccnc3C2=O)cc1	-4.8	-4.6%	12.5%	35.5µM*	0.0%	-26.5%
CS(=O)(=O)N(CC(=O)NCCSCc1ccccc1)c1cc(C(F)(F)F)ccc1Cl	/	/	-19.0%	2.2%[59 µM]	/	/
O=C(C1CCCN(S(=O)(=O)c2ccc(F)cc2)C1)N1CCOCC1 (stereo unspecified)	-2.8	-26.3%	-4.0%	/	/	/
NC(=O)c1cc([N+](=O)[O-])ccc1Nc1ccccc1	-1.0	-8.4%	6.8%	9.5%[2.33 µM]	?	/
O=C(CC1C(=O)NCCN1CC1CCCCC1)NCc1cc(F)ccc1F (stereo unspecified)	-0.2	3.77µM*	?	/	-5.1%	-2.8%
CCOc1ccc(NC(=O)COc2ccccc2)c([N+](=O)[O-])c1	1.0	23.8µM*	?	?	1.0%	7.5%
Cc1ccc(Nc2c(-c3c[nH]c4ccccc34)nc3ccccn23)cc1	/	/	-4.2%	28.2µM*	/	/
